From PubChem BioAssay
Values joined by “and” are separate entries in the source; they are usually repeats but may differ in a detail not shown here. Identical values can stand only once. Active and inactive are the calls of the source.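 How the source made its calls, unless noted: active means thallium flux through the channel raised or lowered by more than 3 SD from vehicle-only wells, actives on both sides; inactive means the rest.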

Key:
[1] = stimulators of nuclear beta-catenin in C2C12, primary screen, imaging, WNT3A-conditioned medium, mouse C2C12, NPC library (AID 1117326; in the data active means nuclear beta-catenin stimulation mostly above about 4.2%, no sharp cut-off; inactive means mostly below about 10%); conditions: stronger effect = higher value
[2] = stimulators of insulin release from INS-1E, primary screen, cell-based, 5 mM glucose, NPC library (AID 1117329;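 active means compound raises insulin release from rat beta cells at 5 mM glucose, no numeric limit stated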); conditions: rat INS-1E insulin secretion, at 10 µM, stronger effect = higher value
[3] = growth inhibition of GSK3B-pretreated HCT116 cells – cell-based, CellTiter-Glo, 0.2 to 20 µM (AID 1117336;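 active means compounds lowering colon cancer cell viability after pretreatment blocking the GSK3B kinase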); conditions: HCT116 viability after GSK3B inhibitor, at 20 µM, stronger effect = higher value
[4] = inhibition of endothelial tube formation, primary screen, imaging, VEGF stimulated, CD31 staining, tube area, NPC library (AID 1117340;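 active means compound that reduces growth-factor-driven endothelial tube area in a mixed cell culture, no cutoff stated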); conditions: VEGF-stimulated ADSC/ECFC co-culture, at 10 µM, stronger effect = higher value
[5] = glucagon-like peptide 1 release enhancers, primary assay, NCI-H716 cell line, NPC library (AID 1117341;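 active means compound raises GLP1 secretion from the human gut endocrine cells, with no numeric limit stated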); conditions: NCI-H716 cells, at 10 µM, stronger effect = higher value
[6] = HCT116 colon cancer cell growth inhibition, primary screen, CellTiter-Glo luminescence, NPC library (AID 1117342;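 active means compounds that lower survival of HCT116 colon cancer cells in the luminescence readout, no numeric limit stated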); conditions: at 20 µM (top of the series)
[7] = CellTiter-Glo luminescent readout of SW480 viability loss, NPC library primary (AID 1117343;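 active means compounds that lower viability of the colon cancer cells in the luminescence readout, with no numeric limit stated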); conditions: CellTiter-Glo luminescence; at 20 µM (top of the series)
[8] = decreased DLD-1 cellular survival, CellTiter-Glo luminescent readout, NPC compound collection, primary HTS (AID 1117346;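 active means compounds that lower survival of DLD-1 colon cancer cells in the luminescence readout, no cutoff given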); conditions: DLD-1 viability, CellTiter-Glo luminescence; at 20 µM (top of the series)
[9] = biological target: 6-phosphogluconate dehydrogenase, decarboxylating (Homo sapiens) (UniProt P52209); assay: 6PGD enzyme inhibitors, primary screen, biochemical, human, recombinant enzyme, NADPH absorbance (AID 1159550;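 active means at least 20% inhibition of 6-phosphogluconate dehydrogenase activity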); conditions: recombinant 6PGD, NADPH absorbance 341 nm; at 10 µM; stronger effect = higher value
[10] = modulation of C. elegans fzo-1 (AID 1259413; call rule not given here;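 further: fzo-1 mutant C. elegans worms in liquid wells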); conditions: C. elegans fzo-1 modulator screen, mean read-out; stronger effect = higher value
[11] = differential killing of epithelial or mesenchymal cells, primary screen, imaging, PC-3E GFP, TEM4-18 mCherry, co-culture (AID 1345086;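 active means compounds killing one labelled cell type while sparing the other, by normalised counts and ratio limits, not self-fluorescent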;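 on all read-outs here: cells exposed to compound for 72 h before imaging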;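 on red/green cell ratio (normalised): normalised mesenchymal count divided by normalised epithelial count so high means epithelial killing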); conditions: imaging cell counts, at 1 µM; for red/green cell ratio (normalised): actives lie on both sides, counts scaled to control wells, 1 = unselective
[12] = survival rescue of mitochondrial mutant cells in low glucose, primary screen, MELAS cybrids, Rieske KO mouse fibroblasts, CellTiter-Glo (AID 1508586;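 active means mean z-score across replicates of 1.96 or higher in either the MELAS or the Rieske mutant cell line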;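 further: z relative to plate mean and SD of compound and empty wells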)
[13] = biological target: NAD(+) hydrolase SARM1 (Homo sapiens) (UniProt Q6SZW1); assay: SARM1 TIR NADase inhibitors, cell lysate, NAD-Glo luminescence (AID 1508614;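 active means compound whose remaining NAD level is above about 45 nM, limit read from the data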); conditions: SAM-TIR HEK293T lysate NADase, at 1 µM, stronger effect = higher value
[14] = biological target: Mitogen-activated protein kinase 7 (Homo sapiens) (UniProt Q13164); assay: ERK5 transactivation activators in reporter cells, primary screen, cell-based, HTS (AID 1508626;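 active means luciferase signal above three times the same-plate solvent-only control wells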;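 further: luciferase driven by Gal4-ERK5 fusion binding five Gal4 sites before minimal TATA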); conditions: HeLa Gal4-ERK5 transactivation, 18 h, at 5 µM, stronger effect = higher value
[15] = test system: F380Y; assay: modulators of BK channel variants, profiling panel, selectivity assay, cell-based, U2OS BacMam, thallium flux, beta subunits (AID 1259406); conditions: at 30 µM;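 further: initial slope of Thallos dye fluorescence rise after thallium is added; log ratio against the mean of 0.3% DMSO vehicle wells on the same plate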
[16] = test system: F380Y/beta1; assay: as above; conditions: at 30 µM
[17] = test system: F380Y/beta2Delta; assay: as above; conditions: at 30 µM
[18] = sensitizers of A549 cells to miR-34 induction, primary screen, imaging, A549 dox-inducible miR-34, nuclei and caspase counts (AID 1347080;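 active means compounds whose cell count with miR-34 switched on is under 0.7 times the count with it off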); conditions: A549 miR-34 inducible, Hoechst nuclei count, 48 h
[19] = measured here: epithelial PC-3E GFP cell survival
[20] = measured here: mesenchymal TEM4-18 mCherry cell survival
[21] = MELAS cybrid survival, CellTiter-Glo 48 h, stronger effect = higher value
[22] = Rieske KO mouse fibroblast survival, CellTiter-Glo 72 h
[23] = stronger effect = lower value, cell number ratio, induced over uninduced
[24] = measured here: relative caspase fold change +Dox/-Dox
[25] = measured here: total cells with miR-34 induction, stronger effect = lower value
[26] = measured here: total cells without miR-34 induction

Sequence of 6-phosphogluconate dehydrogenase, decarboxylating (Homo sapiens) (P52209 whole entry, looked up): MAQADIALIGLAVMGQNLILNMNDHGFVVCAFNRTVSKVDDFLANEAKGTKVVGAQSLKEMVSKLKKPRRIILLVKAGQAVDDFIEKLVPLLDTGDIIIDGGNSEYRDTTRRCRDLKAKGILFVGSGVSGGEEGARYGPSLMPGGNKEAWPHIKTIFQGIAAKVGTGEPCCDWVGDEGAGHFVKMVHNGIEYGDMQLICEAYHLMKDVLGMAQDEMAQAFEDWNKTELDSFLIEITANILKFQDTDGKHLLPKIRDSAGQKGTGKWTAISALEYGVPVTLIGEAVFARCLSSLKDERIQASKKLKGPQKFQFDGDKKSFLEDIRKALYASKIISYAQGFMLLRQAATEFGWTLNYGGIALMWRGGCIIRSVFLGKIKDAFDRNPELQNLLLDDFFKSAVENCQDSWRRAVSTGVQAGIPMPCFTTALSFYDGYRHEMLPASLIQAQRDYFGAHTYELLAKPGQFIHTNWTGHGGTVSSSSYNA
Sequence of Mitogen-activated protein kinase 7 (Homo sapiens) (Q13164 whole entry, looked up, the tested form may be a part): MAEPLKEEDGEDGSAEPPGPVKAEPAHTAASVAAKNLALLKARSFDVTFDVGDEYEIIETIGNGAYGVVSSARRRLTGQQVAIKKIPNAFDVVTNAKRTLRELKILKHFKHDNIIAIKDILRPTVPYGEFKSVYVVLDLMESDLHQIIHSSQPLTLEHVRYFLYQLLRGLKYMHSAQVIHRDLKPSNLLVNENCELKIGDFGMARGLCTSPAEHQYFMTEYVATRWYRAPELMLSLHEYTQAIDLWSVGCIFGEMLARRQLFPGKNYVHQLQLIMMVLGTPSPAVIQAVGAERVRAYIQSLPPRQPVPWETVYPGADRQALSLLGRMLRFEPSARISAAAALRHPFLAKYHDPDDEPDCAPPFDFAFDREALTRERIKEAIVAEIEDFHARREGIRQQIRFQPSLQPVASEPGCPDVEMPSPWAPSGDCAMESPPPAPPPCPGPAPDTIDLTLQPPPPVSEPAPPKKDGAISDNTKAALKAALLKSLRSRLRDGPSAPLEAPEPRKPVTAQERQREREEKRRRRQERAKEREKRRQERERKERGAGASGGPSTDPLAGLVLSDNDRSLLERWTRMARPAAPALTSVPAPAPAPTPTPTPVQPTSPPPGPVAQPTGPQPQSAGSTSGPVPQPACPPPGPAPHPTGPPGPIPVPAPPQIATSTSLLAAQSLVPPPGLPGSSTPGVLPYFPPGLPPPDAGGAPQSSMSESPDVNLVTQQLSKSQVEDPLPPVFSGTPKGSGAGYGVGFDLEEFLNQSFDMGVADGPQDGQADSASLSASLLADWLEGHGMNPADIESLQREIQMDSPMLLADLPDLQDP
Sequence of NAD(+) hydrolase SARM1 (Homo sapiens) (Q6SZW1 whole entry, looked up, the tested form may be a part): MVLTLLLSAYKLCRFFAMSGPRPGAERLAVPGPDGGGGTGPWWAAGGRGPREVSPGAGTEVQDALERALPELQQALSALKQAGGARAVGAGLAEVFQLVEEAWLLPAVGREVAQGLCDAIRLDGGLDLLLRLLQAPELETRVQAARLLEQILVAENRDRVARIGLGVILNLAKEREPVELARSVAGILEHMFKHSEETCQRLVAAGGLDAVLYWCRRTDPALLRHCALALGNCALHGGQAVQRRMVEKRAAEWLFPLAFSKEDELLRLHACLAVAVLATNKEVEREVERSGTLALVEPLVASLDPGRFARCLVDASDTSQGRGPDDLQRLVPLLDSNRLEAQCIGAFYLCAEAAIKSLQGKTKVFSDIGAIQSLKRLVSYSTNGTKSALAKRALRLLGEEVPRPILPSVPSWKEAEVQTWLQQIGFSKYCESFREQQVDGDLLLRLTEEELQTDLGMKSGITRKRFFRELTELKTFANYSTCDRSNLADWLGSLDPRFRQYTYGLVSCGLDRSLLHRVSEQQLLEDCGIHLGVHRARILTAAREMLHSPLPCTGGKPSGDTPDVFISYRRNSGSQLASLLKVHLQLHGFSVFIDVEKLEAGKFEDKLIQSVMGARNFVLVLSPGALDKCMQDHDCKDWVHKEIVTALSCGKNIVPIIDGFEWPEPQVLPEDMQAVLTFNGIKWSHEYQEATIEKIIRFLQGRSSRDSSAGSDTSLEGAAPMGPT

CCc1nc(N)nc(N)c1-c1ccc(Cl)cc1
inactive: insulin secretion stimulation [2] 1.3% | viability decrease [3] 18.7% | tube area decrease [4] 16.8% | GLP1 secretion stimulation [5] -0.3% | viability decrease (inhibition) [8] 35% | inhibition [9] 5.34% | mean signal [10] 234 | red/green cell ratio (normalised) [11] 0.84 | z-score [12, 21] -0.337 and 1.11 | remaining NAD [13] 10 nM | luciferase signal [14] 104 AU | log fold change Tl+ flux [15] 0.0572 | log fold change Tl+ flux [16] -0.116 | log fold change Tl+ flux [17] 0.0521
0.9: normalised cell number [11, 19]
0.75: normalised cell number [11, 20]
0.731 and -0.178: z-score [12, 22]
69.7%: nuclear beta-catenin stimulation ([1]; stimulation, at 2 µM)
active: nuclear beta-catenin stimulation ([1]; at 10 µM) 72.4% | inhibition of viability [6] 56.7% | viability decrease (inhibition) [7] 95.5%

CO[C@@]1(NC(=O)Cc2cccs2)C(=O)N2C(C(=O)O)=C(COC(N)=O)CS[C@@H]21
1.09: normalised cell number [11, 20]
10300 and 10400 and 12700: cell count [18, 26]
-0.518: z-score [12, 22]
0.99: normalised cell number [11, 19]
8.44 and 1.64 and 2.66: fold change [18, 24]
-0.5%: nuclear beta-catenin stimulation ([1]; stimulation, at 2 µM)
10400 and 9040 and 11300: cell count [18, 25]
inactive: nuclear beta-catenin stimulation ([1]; at 10 µM) -1.4% | insulin secretion stimulation [2] 2.1% | viability decrease [3] -11.8% | tube area decrease [4] 26.2% | GLP1 secretion stimulation [5] -1.2% | inhibition of viability [6] 14.8% | viability decrease (inhibition) [7] 8.9% | viability decrease (inhibition) [8] -14.4% | inhibition [9] 8.52% | mean signal [10] 248 | red/green cell ratio (normalised) [11] 1.1 | fold change [18, 23] 1.01 and 0.868 and 0.891 | z-score [12, 21] 0.626 | remaining NAD [13] 10 nM | luciferase signal [14] 108 AU | log fold change Tl+ flux [15] 0.0585 | log fold change Tl+ flux [16] -0.00712 | log fold change Tl+ flux [17] -0.00432

NC(=O)N1c2ccccc2CC(=O)c2ccccc21
inactive: nuclear beta-catenin stimulation ([1]; at 10 µM) 5.2% | insulin secretion stimulation [2] -0.8% | viability decrease [3] -2.9% | tube area decrease [4] 0.9% | GLP1 secretion stimulation [5] 0% | inhibition of viability [6] 14.9% | viability decrease (inhibition) [7] 5.4% | viability decrease (inhibition) [8] 15.6% | inhibition [9] 8.8% | mean signal [10] 241 | red/green cell ratio (normalised) [11] 1.05 | z-score [12, 21] -0.278 and 0.355 and 0.309 | remaining NAD [13] 10 nM | luciferase signal [14] 56 AU | log fold change Tl+ flux [15] -0.0346 | log fold change Tl+ flux [16] -0.0277 | log fold change Tl+ flux [17] -0.0162
1.3%: nuclear beta-catenin stimulation ([1]; stimulation, at 2 µM)
-1.12 and 0.011 and -0.438: z-score [12, 22]
1.09: normalised cell number [11, 20]
1.04: normalised cell number [11, 19]

COC1=CC(=O)C[C@@H](C)[C@]12Oc1c(Cl)c(OC)cc(OC)c1C2=O
0.726: z-score [12, 22]
1.41: normalised cell number [11, 19]
1.07: normalised cell number [11, 20]
inactive: nuclear beta-catenin stimulation ([1]; at 10 µM) 1.9% | insulin secretion stimulation [2] 6.2% | viability decrease [3] 38.4% | tube area decrease [4] 24.2% | GLP1 secretion stimulation [5] 0.1% | inhibition of viability [6] 43.7% | viability decrease (inhibition) [8] 20% | inhibition [9] 1.41% | mean signal [10] 231 | red/green cell ratio (normalised) [11] 0.76 | fold change [18, 23] 1.07 and 0.956 and 0.943 | z-score [12, 21] 1.78 | remaining NAD [13] 10 nM | luciferase signal [14] 104 AU | log fold change Tl+ flux [15] 0.00739 | log fold change Tl+ flux [16] -0.046 | log fold change Tl+ flux [17] 0.0194
active: viability decrease (inhibition) [7] 64.1%
6100 and 6900 and 8710: cell count [18, 25]
2.5 and 0.98 and 2.02: fold change [18, 24]
5720 and 7210 and 9240: cell count [18, 26]
0.3%: nuclear beta-catenin stimulation ([1]; stimulation, at 2 µM)
